High-throughput results from PubChem BioAssay.
DSG3 Ab inh – inhibitors of pemphigus antibody binding to DSG3, primary screen, biochemical, bead-based, flow cytometry, scFv-GFP; DSG3-coupled beads, scFv-anti-DSG3-GFP binding; stronger effect = lower value; binding (percent of control), % at 10 µM; AID 588358, 2011; Desmoglein-3 (Homo sapiens), P32926; 0.48% of 310,000 active;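 active means binding more than 3 SD below its plate's average and above zero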;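 further: hits lower antibody fragment binding to DSG3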
ADAM10 inh – human ADAM10 inhibitors, primary screen, biochemical, QFRET, HTS; Disintegrin and metalloproteinase domain-containing protein 10 (Homo sapiens), O14672; recombinant ADAM10, EDANS/DABCYL FRET peptide cleavage, 3 h; inhibition, % at 7 µM; 0.62% of 370,000 active; AID 720582, 2013;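 active means inhibition above a per-campaign cutoff equal to the mean of compounds falling between control-based bounds plus 3 SD, cut at about 20% in these data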;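 further: 0% = DMSO wells while the 100% control is not disclosed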
proKLK7 act – proKLK7 zymogen activators, primary screen, biochemical, fluorescence intensity; 0.9% of 370,000 active; activation, % at 7 µM; purified proKLK7, EDANS-DABCYL substrate fluorescence; 100% is mature enzyme control, 0% vehicle; Kallikrein-7 (Homo sapiens), P49862; AID 652039, 2013;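 active means activation above the mean of all tested compounds plus 3 SD, computed per campaign excluding outliers beyond control limits, cut at about 13% in these data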
ADAM17 inh – ADAM17 inhibitors, primary screen, biochemical, QFRET | 0.83% of 370,000 active | AID 720648, 2013 | inhibition, % at 6.95 µM | recombinant ADAM17, EDANS/DABCYL FRET peptide cleavage;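 active means inhibition above the mean of compounds lying between control limits plus 3 SD, set per campaign, cut at about 8.5% in these data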;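 further: 0% = DMSO-only wells as the low control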
Target sequence (P78536 215-824 limits assumed): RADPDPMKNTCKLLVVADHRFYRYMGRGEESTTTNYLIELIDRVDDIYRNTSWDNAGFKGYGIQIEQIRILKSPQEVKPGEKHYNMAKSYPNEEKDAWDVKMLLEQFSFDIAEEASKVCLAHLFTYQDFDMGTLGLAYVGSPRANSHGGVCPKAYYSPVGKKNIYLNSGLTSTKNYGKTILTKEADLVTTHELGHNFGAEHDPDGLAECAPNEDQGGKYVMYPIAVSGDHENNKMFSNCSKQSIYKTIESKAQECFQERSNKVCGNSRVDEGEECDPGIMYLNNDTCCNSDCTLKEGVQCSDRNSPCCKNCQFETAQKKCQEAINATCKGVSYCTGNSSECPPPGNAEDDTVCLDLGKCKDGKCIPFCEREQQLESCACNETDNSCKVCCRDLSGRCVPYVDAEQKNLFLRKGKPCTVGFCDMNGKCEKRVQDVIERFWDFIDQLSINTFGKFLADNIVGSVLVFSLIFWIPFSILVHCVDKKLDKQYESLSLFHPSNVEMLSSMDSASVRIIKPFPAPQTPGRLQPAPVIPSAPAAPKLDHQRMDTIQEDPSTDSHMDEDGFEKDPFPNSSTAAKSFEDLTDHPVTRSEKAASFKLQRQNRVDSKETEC
MPTP block – mitochondrial permeability transition pore inhibitors, primary screen, biochemical, isolated mouse mitochondria, absorbance; Ca2+ swelling absorbance, 30 min; inhibition, % at 10 µM; 1.4% of 360,000 active; AID 602449, 2012;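 active means inhibition of 50% or more, scaled per plate between neutral and stimulator controls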;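 further: 0% = DMSO wells given calcium and 100% = 1 mM EGTA wells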
rCAG binder – binders of r(CAG) RNA repeats, primary screen, biochemical, fluorescence; r(CAG) RNA repeat, TO-PRO-1 dye displacement fluorescence; inhibition, % at 3 µM; 1.3% of 370,000 active; AID 651821, 2012;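 active means inhibition above the plate cutoff, the mean of all test compounds on that plate plus 3 SD, cut at about 35% in these data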;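 further: 0% = DMSO alone and 100% = 100 µM mitoxantrone as full dye displacement; higher means more dye released from RNA so lower well fluorescence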
Rh123 counter – fluorescence retest of MPTP screen hits in isolated mitochondria, single concentration. shares compounds with MPTP block. membrane potential, Rhodamine 123 fluorescence. inhibition, % at 10 µM. 78% of 5,000 active. AID 624504, 2012; in the data active means inhibition above about 22%;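 further: 0% = DMSO vehicle and 100% = positive control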
Starred values were filed as active, the others as inactive; i = inactive; · = no result shown. Only some compounds are listed: those with a hit (about 4.7% of all), similar ones and a draw of the others.

SMILES	DSG3 Ab inh	ADAM10 inh	proKLK7 act	ADAM17 inh	MPTP block	rCAG binder	Rh123 counter
O=C(c1ccccc1)N1CCN(c2ncnc3sc4c(c23)CCC4)CC1	·	-13	0	-6	53*	-4	45*
Cc1cc(=O)oc2c3c(cc(OCC(=O)NCc4ccco4)c12)OC(C)(C)CC3	97	i	12	i	-1	-3	·
S=C(NCc1ccco1)Nc1cc(Cl)c(Cl)cc1Cl	99	-1	-1	4	88*	4	85*
Cn1nc(C(F)(F)F)c2cc(C(=O)Nc3ccc(F)c(Cl)c3)sc21	·	8	-1	-1	89*	4	76*
CCCn1c(=N)n(CC(O)c2ccc(C)cc2)c2ccccc21 (stereo not drawn)	108	-13	0	-5	2	7	·
COC(=O)[C@]12C[C@H](CC(=O)NCCc3ccccc3OC)C(=O)N(Cc3ccccc3)C1=C[C@H](C1CCCC1)O[C@@H]2C	·	11	-1	4	·	2	·
Cc1cc(N/N=C/c2ccc(N(C)C)cc2)nc(NCc2ccccc2)n1	102	-93	-3	-24	60*	6	56*
O=C1N/C(=N/O)S/C1=C/c1cccc([N+](=O)[O-])c1	95	2	0	-2	1	0	·
S=C(NCCSCc1ccccc1Cl)Nc1ccccc1	108	4	1	-1	82*	0	104*
Cn1ncc2c(O/N=C(\N)c3ccc(C(F)(F)F)cc3)ncnc21	122	3	1	-2	-1	-4	·
